# High-throughput results: PubChem BioAssay, National Center for Advancing Translational Sciences (NCATS)
# Only some compounds are listed: those with a hit (about 9.9% of all), similar ones and a draw of the others.
# JMJD2E inh: inhibitors of human JMJD2E histone demethylase; Potency, µM (highest dose often 57.1 µM), hits mostly inhibitors; B2RXH2; AID 2147; JMJD2E catalytic domain, FDH-coupled NADH fluorescence (FDH is formaldehyde dehydrogenase); actives 1.6% (n = 230,000); further: nearly all actives have a fitted effect of over 50% in size
# Target sequence (B2RXH2 1-337 limits assumed): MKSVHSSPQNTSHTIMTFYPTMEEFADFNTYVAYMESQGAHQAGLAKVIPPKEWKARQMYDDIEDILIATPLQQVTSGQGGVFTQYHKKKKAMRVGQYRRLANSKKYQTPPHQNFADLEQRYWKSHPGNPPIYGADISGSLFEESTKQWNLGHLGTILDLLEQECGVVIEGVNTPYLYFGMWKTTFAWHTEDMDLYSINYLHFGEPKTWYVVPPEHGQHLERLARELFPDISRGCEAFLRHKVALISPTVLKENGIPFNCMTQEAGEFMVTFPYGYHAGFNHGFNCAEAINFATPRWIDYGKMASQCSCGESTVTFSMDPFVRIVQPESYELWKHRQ
# Tau fibril ThT: inhibitors of human tau fibril formation, thioflavin T binding | actives 2.1% (n = 270,000) | P10636 | AID 1460 | Potency, µM (doses to about 57.4 µM), most hits filed as inhibitors | recombinant tau K18 P301L, heparin-induced fibrillization, ThT fluorescence; active means well fitted curve in the direction sought with a large enough effect; inconclusive means small, poorly fitted or top-dose-only effect, or another doubt; inactive means no such curve, though single readings can be large; an effect the other way counts as inactive or inconclusive; further: nearly all actives have a fitted effect of over 55% in size
# Target sequence (P10636 561-689 P618L limits assumed): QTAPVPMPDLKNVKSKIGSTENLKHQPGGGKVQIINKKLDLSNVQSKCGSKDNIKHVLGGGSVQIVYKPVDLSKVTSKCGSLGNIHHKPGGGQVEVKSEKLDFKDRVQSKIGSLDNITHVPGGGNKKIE
#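 Heparin-induced (20 uM) aggregation of recombinant human K18 P301L tau, 15 uM unlabeled with 0.24 uM labeled, pH 7 acetate buffer, 6 hr at 37 C with compound. Fibrils quantified by 30 uM ThT fluorescence after 1 hr ambient incubation.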
# Tau fibril FP: inhibitors of human tau fibril formation; P10636; K18 P301L tau heparin fibrillization, Alexa594 FP, 6 h; Potency, µM (doses to about 57.7 µM), actives largely listed as inhibitors; actives 0.39% (n = 280,000); active means well fitted curve in the direction sought with a large enough effect; inconclusive means small, poorly fitted or top-dose-only effect, or another doubt; inactive means no such curve, though single readings can be large; an effect the other way counts as inactive or inconclusive; further: nearly all actives have a fitted effect of over 55% in size
#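 Compound effects on tau fibrillization are measured by Alexa 594 fluorescence polarization (ex 555, em 632 nm). K18 P301L tau is used at 15 uM with 0.24 uM labeled tracer, and 20 uM heparin induces aggregation over 6 hr at 37 C.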
# ALDH1A1 inh: inhibitors of human aldehyde dehydrogenase 1A1; P00352; actives 7.3% (n = 220,000); Potency, µM (doses to about 75.3 µM), most hits filed as inhibitors; Purified ALDH1A1, NADH fluorescence, propionaldehyde substrate
# Tau fluor cs: counter-screen for tau fibril formation inhibitors | actives 0.93% (n = 280,000) | Potency, µM (highest dose often 57.7 µM) | tau K18 P301L (four-repeat tau fragment) Alexa594 fluorescence, heparin fibrillization; active means well fitted curve in the direction sought with a large enough effect; inconclusive means small, poorly fitted or top-dose-only effect, or another doubt; inactive means no such curve, though single readings can be large; an effect the other way counts as inactive or inconclusive; further: nearly all actives have a fitted effect of over 55% in size
#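 Human K18 P301L tau (15 uM unlabeled plus 0.24 uM Alexa 594-labeled, final) in 100 mM sodium acetate pH 7 was mixed with compound and 20 uM heparin and incubated 6 hr at 37 C.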
# HPGD block: HPGD (human) dehydrogenase inhibition. actives 4.3% (n = 150,000). purified HPGD, NADH fluorescence kinetic, PGE2 substrate. Potency, µM, most hits filed as inhibitors. P15428
# Target sequence (P15428 whole entry, looked up): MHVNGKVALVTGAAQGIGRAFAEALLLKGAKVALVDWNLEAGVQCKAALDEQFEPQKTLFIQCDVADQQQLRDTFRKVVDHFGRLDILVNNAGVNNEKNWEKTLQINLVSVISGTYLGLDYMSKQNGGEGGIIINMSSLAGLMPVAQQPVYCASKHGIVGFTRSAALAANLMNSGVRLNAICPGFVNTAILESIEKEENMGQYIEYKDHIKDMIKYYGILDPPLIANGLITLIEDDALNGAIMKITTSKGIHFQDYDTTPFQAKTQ
#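 NADH formation kinetics: reaction with 30 uM PGE2 and 1 mM NAD+ (final), 20 nM enzyme, Tris-HCl pH 8 with Tween 20, after 15 min compound preincubation at room temperature. Fluorescence change, last versus first of five reads.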
# A number is an active result; – = inactive; ? = inconclusive; · = no result shown; ! = not confirmed by another sample; [ ] = dose if it differs, or a comment. Unless noted, the call rests on the fitted dose curve; in most records, active means well fitted inhibition curve with a large enough effect (not every such curve was filed as active); inconclusive means small, poorly fitted or top-dose-only effect, or another doubt; inactive means no such curve, though single readings can be large or run the other way.
SMILES,JMJD2E inh,Tau fibril ThT,Tau fibril FP,ALDH1A1 inh,Tau fluor cs,HPGD block
C=CCNC(=S)NNC(=O)C(CCCC)CC(C)O (stereo not given),–,–,?,–,–,–
Cc1ccc(CSC2=NCCN2C(=O)c2ccc([N+](=O)[O-])cc2)cc1,–,?,–,15.8µM,?,·
CCN(CC)S(=O)(=O)c1cc(NC(=O)C(C)OC(=O)c2[nH]c(C)c(C(C)=O)c2C)ccc1C (stereo not given),–,–,–,–,–,–
Cc1ccc(-c2c(C(=O)N(C)Cc3ccccc3)oc(=O)c3ccccc23)cc1,–,–,–,1.8µM,–,–
O=c1c2oc3ccccc3c2n(Cc2ccccc2F)c(=O)n1Cc1ccc2c(c1)OCO2,·,–,–,·,–,·
COc1ccc(-c2nc(CSCC(=O)N3CCN(C(=O)c4ccco4)CC3)c(C)o2)cc1OC,?,–,–,20µM,–,–
Cc1c(Cl)cccc1NC(=O)CCOc1ccccc1,·,–,–,·,–,·
CCN(CC)c1cc(C)c2cc(NC(=O)/C=C/c3cc(OC)c(OC)c(OC)c3)ccc2n1,·,4.47µM,–,·,?,·
O=C(COc1ccc(F)cc1)OCc1cc(=O)n2nc(C3CCCCC3)sc2n1,·,–,–,·,–,·
O=C(C1=C(O)C(=O)N(CC2CCCO2)C1c1cccnc1)c1ccco1 (stereo not given),–,–,–,–,–,–
O=C(O)c1cc(NCc2ccc3c(c2)OCO3)ccc1N1CCOCC1,?,–,–,?,–,–
COc1ncc2nc(CCc3ccccc3)c(=O)n(CCC#N)c2n1,·,·,·,?,·,–
COC(=O)C1=C(C)NC(C)=C(C(=O)OC)C1c1ccc(OC(=O)c2oc3ccccc3c2C)c(OC)c1,?,–,–,?,?,?
CCOC(=O)/C=C/C(=O)Nc1ccc(S(=O)(=O)N(C)c2ccccc2)cc1,–,?,?,25.1µM,?,·
COc1ccc(-n2nc(C(=O)NCC(=O)N3CCN(c4ccccn4)CC3)c3ccccc3c2=O)cc1,?,–,–,28µM,–,?
Cc1[nH][nH]c(=O)c1C(c1ccc(-c2ccc(Cl)c(C(=O)O)c2)o1)c1c(C)[nH][nH]c1=O,–,10µM,?,10µM,–,·
O=C1c2ccccc2C(=O)N1CCCCSc1nnnn1-c1ccccc1,–,–,–,0.18µM,–,7.9µM
CCCCNC(=O)C1COc2ccccc2O1 (stereo not given),–,–,–,–,–,15.8µM
COc1cc(/C=C2\S/C(=N/S(=O)(=O)c3ccccc3)NC2=O)c([N+](=O)[O-])cc1OC,–,14.1µM,?,–,?,7.08µM
COc1ccc(S(=O)(=O)NCCc2csc3nc(-c4cccc(C)c4)nn23)cc1F,·,–,?,·,–,·
COc1ccc(NC(=O)/C(C#N)=C\c2cc(C)n(-c3ccc4c(c3)OCO4)c2C)cc1,–,?,–,–,–,–
CC1=NN(c2ccc(Cl)cc2)C(=O)C1,–,?,–,0.63µM,–,·
CC(=O)Nc1cccc(N=NN2CCOCC2)c1,–,?,?,–,–,·
COc1ccc(C)cc1NC(=O)N(Cc1ccc(C)o1)C1CCN(C(C)=O)CC1,·,–,–,·,–,·
CC(=O)CC1OC(=O)C(Br)=C1NCc1ccccc1 (stereo not given),–,8.91µM,?,?,–,–
SMILES,JMJD2E inh,Tau fibril ThT,Tau fibril FP,ALDH1A1 inh,Tau fluor cs,HPGD block
CN(C)CCCNc1cc(N2CCN(C3CCCCC3)CC2)c2noc3c2c1C(=O)c1ccccc1-3,·,3.5µM,?,·,?,·
O=C(O)CCc1ccc(-c2ccccc2)[nH]1,·,·,·,–[13.5 µM],·,–
O=C(NC1CC1)C1=C[C@@H](c2c[nH]c3ccccc23)C[C@@H](OCCCCO)O1,–,–,–,·,–,·
Nc1ccccc1C#CCCCCO,20µM!,?,–,?,–,–
O=C(O)CCn1cc(C2CC(c3ccccc3)=NN2c2ccccc2)c(-c2ccccc2)n1 (stereo not given),?,?,–,?,–,·
Cc1ccc(-n2c(SCc3ccccc3C)nc3[nH]ncc3c2=O)cc1C,·,–,?,·,–,·
O=C1N/C(=N/Nc2ccccc2)S/C1=C\c1ccccc1,–,?,–,5.6µM,–,10µM
O=C(c1ccccc1F)N1CCN(c2ccc([N+](=O)[O-])c(NCC3CCCO3)c2)CC1 (stereo not given),–,?,–,11µM,–,·
CC(C)[C@H]1COC(c2cc(Cl)cc(Cl)c2)=N1,·,–,–,–,–,–
Cn1ncc2c(NCc3ccccc3)ncnc21,–,–,–,–,–,–
CC(=O)Nc1ccc(N=Nc2ccc(O)cc2)cc1,–,7.9µM,–,–,–,?
O=c1c(CCc2ccccc2)nc2cnc(Oc3ccccc3)nc2n1C[C@H]1CCCO1,·,·,·,?,·,–
Cc1ccc(NC(=O)c2sc(=S)n(-c3cc(C)ccc3F)c2N)cc1,–,–,–,13µM,–,·
Cc1ccc(-n2c(C)cc(/C=N/NC(=O)c3ccncc3)c2C)cc1C,?,?,–,?,?,·
CN(C)c1ccc(C(CNS(=O)(=O)c2ccc(Cl)cc2)N2CCCC2)cc1 (stereo not given),·,–,–,·,–,·
COC1=C(OC)C(=O)c2ccccc2C1=O,11.2µM,12.6µM,?,14.1µM,–,?
O=C(O)c1ccc(C(=O)O)c(C(=O)Nc2ccc3c(c2)Cc2ccccc2-3)c1,·,·,·,?,·,3.16µM
c1ccc(N2CCN(c3nc(-c4cccs4)nc4ccccc34)CC2)cc1,?,?,–,?,–,?
COc1ccc(-n2nnc3c(=O)n(CC(=O)N4CCCc5ccccc54)cnc32)cc1,–,–,?,?,–,?
CCc1ccc(S(=O)(=O)Nc2ccc(O)c3c(=O)cc(-c4ccccc4Cl)oc23)cc1,–,–,?,·,?,·
Cc1cc2nc(-c3cccc(NC(=O)C(C)C)c3C)oc2cc1C,·,–,–,·,–,·
S=C1NC2(CCCCC2)NN1c1ccccc1,?,?,–,?,–,·
CNC(=O)c1c(NC(=O)c2cc(=O)c3cc(C)c(C)cc3o2)sc2c1CCCC2,·,?,–,·,–,·
CC(C)c1ccc(NC(=O)c2snc3ccc(Cl)cc23)cc1,–,?,22.4µM,–,?,?
CC(C)CNc1nc2ncnc(N)c2[nH]1,·,·,·,–[13.5 µM],·,–
SMILES,JMJD2E inh,Tau fibril ThT,Tau fibril FP,ALDH1A1 inh,Tau fluor cs,HPGD block
CC(=O)Nc1ccc(NC(=O)C2(c3cccs3)CCOCC2)cc1,·,–,–,·,–,·
Cc1ccc(S(=O)(=O)Cc2c(C)noc2C)cc1,–,–,–,–,–,–
Cc1ccc(S(=O)(=O)Nc2cccc(Oc3cnccn3)c2)cc1,–,?,–,7.94µM,–,·
O=C1c2ccccc2C(O)(c2ncc[nH]2)N1CCc1ccccc1 (stereo not given),–,–,–,14µM,–,–
COc1ccc(-c2nnc3sc(C(C)N4C(=O)c5ccccc5C4=O)nn23)cc1 (stereo not given),–,–,–,–,–,7.1µM
Cc1nnc(SCC(=O)N2CC(=O)Nc3ccccc32)s1,–,–,–,–,–,·
